Compound activity deposited in PubChem by National Center for Advancing Translational Sciences (NCATS).
This is a sample that favours compounds with a hit; in the whole collection about 21% have one here.
IL1B secr inh = qHTS for Inhibitors of Inflammasome Signaling: IL-1-beta AlphaLISA Primary Screen; THP-1 LPS/ATP IL-1B secretion, AlphaLISA, 16 h; stronger effect = lower value; AID 743279, 2014; 360,000 tested, 4.7% active; activity change, % at 57.5 µM; in the data active = activity change below about -50%; inconclusive = mostly about -30% to -49%; note: % is set by controls: 0 for no effect and ±100 for the full control effect
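THP-1 cells pretreated 1 hr with compounds (up to 57.5 uM final), then stimulated with LPS (250 ng/mL final) plus ATP (1.25 mM final); secreted IL-1B measured by AlphaLISA after 16 hr, decreased signal indicating inhibition.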
TDP1 cell CPT = qHTS for Inhibitors of human tyrosyl-DNA phosphodiesterase 1 (TDP1): qHTS in cells in presence of CPT. chicken DT40 Tdp1-/-;hTDP1 cells + 20 nM CPT, ATP luminescence, 48 h. Potency, µM (series often up to 46.2 µM), inactives show top-dose activity change, negative = growth inhibition, hits mostly inhibitors. 420,000 tested, 12% active. AID 686979, 2013; note: potency is the fitted concentration of half-maximal effect; % is set by controls: 0 for no effect and ±100 for the full control effect; nearly all actives have a fitted effect of over 55% in size
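Chicken DT40 Tdp1-/- cells stably complemented with human TDP1 were seeded at 400 cells/well in medium containing 20 nM camptothecin, exposed to pin-transferred compounds, and grown at 37 °C for at least 48 hr. Viability was read as ATP luminescence.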
DRD3 agonist = qHTS of D3 Dopamine Receptor Agonist: qHTS | 410,000 tested, 0.58% active | D(3) dopamine receptor (Homo sapiens), P35462 | D3R DiscoveRx beta-arrestin cells, luminescence, 90 min | max activation, %; in the data active = max activation above about 30%; note: 0% is about no effect
Target sequence (P35462 whole entry, looked up): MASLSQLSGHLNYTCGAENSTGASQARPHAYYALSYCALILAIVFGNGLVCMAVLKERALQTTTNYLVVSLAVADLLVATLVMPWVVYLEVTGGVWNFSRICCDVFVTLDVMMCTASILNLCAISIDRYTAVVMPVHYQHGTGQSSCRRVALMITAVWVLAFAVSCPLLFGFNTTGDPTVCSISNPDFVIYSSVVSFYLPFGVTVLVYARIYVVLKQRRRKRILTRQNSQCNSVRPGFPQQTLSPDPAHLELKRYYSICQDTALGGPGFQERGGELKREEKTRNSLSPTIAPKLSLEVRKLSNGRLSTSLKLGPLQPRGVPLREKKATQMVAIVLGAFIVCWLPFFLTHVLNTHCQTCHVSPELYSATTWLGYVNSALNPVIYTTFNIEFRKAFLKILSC
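Agonist-mode cell screen: cells plated at 1500/well and incubated overnight at 37 °C, then exposed to library compounds for 90 min at 37 °C. Detection reagent was added for 30–60 min at room temperature, and luminescence was read.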
DRD3 antagonist = qHTS of D3 Dopamine Receptor Antagonist: qHTS; D(3) dopamine receptor (Homo sapiens), P35462; D3R cells, DiscoveRx beta-arrestin luminescence, antagonist mode; stronger effect = lower value; 360,000 tested, 2.5% active; max response, negative = inhibition, %; in the data active = max response below about -50%; inconclusive = no clear call, values can overlap the other calls; note: % is set by controls: 0 for no effect and ±100 for the full control effect
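Cells plated overnight at 1500 cells/well, then exposed to library compounds with dopamine controls for 90 minutes at 37 degrees C. DiscoveRx reagent added for 30–60 minutes at room temperature; luminescence read, quantitative HTS format.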
DT40 TDP1 no CPT = qHTS for Inhibitors of human tyrosyl-DNA phosphodiesterase 1 (TDP1): qHTS in cells in absence of CPT; 420,000 tested, 15% active; AID 686978, 2013; DT40 Tdp1-/- hTDP1 cells, no CPT, ATP luminescence, 48 h; Potency, µM (series often up to 46.2 µM), inactives show at the highest dose activity change, negative = growth inhibition, most hits filed as inhibitors; note: potency is the fitted concentration of half-maximal effect; % is set by controls: 0 for no effect and ±100 for the full control effect; nearly all actives have a fitted effect of over 55% in size
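Chicken DT40 Tdp1-/- cells complemented with human TDP1, screened without camptothecin (DMSO vehicle only), 400 cells/well. Compounds pin-transferred, cells incubated at 37 °C for at least 48 hr. Growth read as ATP-dependent luminescence (CellTiter-Glo, 30 min at RT).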
ClpP mod = qHTS Assay for Activators of ClpP. ATP-dependent Clp protease proteolytic subunit (Bacillus subtilis (strain 168)), P80244. purified B. subtilis ClpP, FRET peptide cleavage, 20 min. Potency, µM (highest dose often 57.5 µM), for inactives: top-dose activity change, negative = active. 340,000 tested, 1.9% active; active = well fitted falling curve with a large enough effect; inconclusive = small, poorly fitted or top-dose-only effect; inactive = no such curve, though single readings can be large or run the other way; note: potency is the fitted concentration of half-maximal effect; the source files actives as falling curves though it sought activators and does not explain the sign; nearly all actives have a fitted effect of over 65% in size
Target sequence (P80244 whole entry, looked up): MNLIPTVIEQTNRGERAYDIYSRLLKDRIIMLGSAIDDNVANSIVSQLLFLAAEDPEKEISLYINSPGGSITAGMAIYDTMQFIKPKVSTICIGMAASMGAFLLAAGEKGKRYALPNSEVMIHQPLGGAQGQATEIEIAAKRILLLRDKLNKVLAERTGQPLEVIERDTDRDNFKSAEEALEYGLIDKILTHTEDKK
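Buffer: 100 mM Tris/HCl pH8, 100 mM KCl, 0.05% low protease BSA, 2.5% glycerol, 0.01% Tween-20. ClpP 10 microg/mL final; 20 min RT; delta FRET normalized to ADEP and DMSO controls.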
An asterisk follows results filed as active; ? = inconclusive; . = no result shown; ! = not confirmed by another sample; [ ] = dose if it differs, or a comment. Unless noted, calls come from the whole dose curve; as a rule, active = well fitted inhibition curve with a large enough effect; inconclusive = small, poorly fitted or top-dose-only effect; inactive = flat fitted curve, though single readings scatter.

SMILES	IL1B secr inh	TDP1 cell CPT	DRD3 agonist	DRD3 antagonist	DT40 TDP1 no CPT	ClpP mod
COc1ccc(CN2C(=O)C(C)Nc3ncnc(N4CCN(c5ccccc5)CC4)c32)cc1 (centres undefined)	-26.1	?	-44.9	-69.9*	?	-6.6%
COc1ccccc1NS(=O)(=O)c1ccc2oc(SCc3ccc(C#N)cc3)nc2c1	-7.1	11.6µM*	1.3	9.8	18.4µM*	1.6%
Cc1ccc(-n2nnc(-c3cccnc3)n2)cc1	10.8	?	6.9	?	?	2.5%
O=C(O)c1ccc(-c2nc(-c3ccccc3)c(-c3cccs3)[nH]2)cc1	32.2	15.2%	-0.6	0.7	11.1%	.
CC(C)(C)C(=O)NCCCc1nc2ccccc2n1CCCOc1ccc(Cl)cc1	-74.3*	6.51µM*	-12.3	7.5	8.2µM*	1.5%
Cc1nc(SCC(=O)Nc2ccccc2F)[nH]c(=O)c1Cc1ccccc1	.	-1.1%	3.5	.	?	0.6%
Cc1ccc(-c2nn(-c3ccccc3)cc2NC(=O)c2ccccc2)cc1	?	20.6µM*	-12.5	13.8	20.6µM*	0.7%
COc1cc(NC(=O)c2cc([N+](=O)[O-])ccc2NC(=O)CNC2CCCCC2C)cc(OC)c1 (centres undefined)	-19.1	?	48.7*	17.4	?	1.3%
COc1ccc(CN2CC[C@H]3C=CC[C@@H](C(=O)Nc4ccccc4)[C@H]3C2=O)cc1OC	.	?	.	.	10µM*!	0.6%
COc1cccc(N2C(=O)C(c3ccccc3)=C(c3nc4ccccc4s3)C2NC(C)=O)c1 (centres undefined)	0.0	?	-6.5	-26.0	?	0.8%
CCCCS(=O)(=O)N1CCN(S(=O)(=O)c2ccc(Cl)s2)CC1	-29.2	-1.1%	0.1	1.1	2.1%	2.0%
COc1ccccc1-n1c(SCC(=O)NCc2ccc3c(c2)OCO3)nc2cc([N+](=O)[O-])ccc21	?	4.11µM*	-17.4	-19.6	20.6µM*	0.7%
COc1ccccc1Cc1nc2ccccc2nc1SCC(=O)Nc1cccc(Cl)c1C	.	19.6%	-14.1	.	0.6%	-0.4%
COc1ccccc1CNC(=O)c1cc2ccc3ccc(C)[nH]c3c2n1	.	18.4µM*	7.0	.	16.4µM*	-1.8%
CC1CCc2nc(NC(=O)C3COc4ccccc4O3)sc2C1 (centres undefined)	-18.3	16.4µM*	0.0	0.3	20.6µM*	0.0%
C=CCNC(=O)CSc1nnc(-c2ccc(S(=O)(=O)N3CCCC3)cc2)n1C	12.3	-0.6%	0.1	8.9	1.2%	.
CN(C)Cc1cc(O)c(CN(C)C)cc1O	6.6	2.59µM*	4.7	-7.4	3.66µM*	-19.5%
OC(COc1ccc(OCC(O)CN2CCCCCC2)cc1)CN1CCCCCC1 (centres undefined)	?	-20.0%	-16.2	0.0	?	-3.3%
C[C@@H]1CC[C@H](Cc2ccc(-n3cccc3)cc2)N1C(=O)OC(C)(C)C	0.9	?	5.0	26.9	18.4µM*	0.7%
COc1ccc(NC(=O)c2cc(F)cc(F)c2)cc1Cl	-12.4	-18.3%	7.0	?	-14.7%	-0.9%
CCN(CC)S(=O)(=O)c1ccc2nc(NC(=O)c3ccc(Br)o3)sc2c1	.	-16.6%	-12.9	.	-19.3%	-3.5%
O=C(Nc1ccccc1)N1CC[C@@]2(CCCN(C(=O)c3ccco3)C2)C1	.	2.1%	.	.	-13.5%	.
C/C=C(\C)NNC(=O)Cc1ccc(OC)cc1	.	-9.2%	.	.	0.8%	-2.8%
CCCCC(c1nnnn1CC1CCCO1)N1CCN(c2ccccc2)CC1 (centres undefined)	18.6	-0.6%	-3.5	7.7	9.3%	-0.2%
Cc1cccn2c(Nc3ccc4c(c3)OCCO4)c(-c3ccc(Br)o3)nc12	.	?	44.2*	.	?	?
SMILES	IL1B secr inh	TDP1 cell CPT	DRD3 agonist	DRD3 antagonist	DT40 TDP1 no CPT	ClpP mod
O=C(Cn1c(=O)sc2ccccc21)Nc1ccccc1	-7.0	25.9µM*	-2.1	-22.4	20.6µM*	-1.7%
O=C1NC[C@H](CCCCN2C[C@H](Cc3ccccc3)N(CCc3ccc(O)cc3)C(=O)C2=O)N(CCc2ccccc2)C1=O	-7.1	9.1%	2.6	12.9	-16.0%	0.5%
CS(=O)(=O)c1ccc(Cl)c(NC(=O)COc2ccc3c(c2)CCC3)c1	8.2	-11.5%	-17.4	-15.1	-9.3%	-2.0%
COc1ccc(OC)c(C2NC(=O)NC(C)=C2C(=O)Nc2cc(C)cc(C)c2)c1 (centres undefined)	.	-2.8%	3.5	.	-11.2%	-0.5%
COc1ccc(C(=O)N2CCC(C(=O)c3c(C)cc(C)cc3C)CC2)cc1	-4.1	?	8.0	5.9	23.1µM*	.
CCN(Cc1ccncc1)Cc1ccc2c(c1)CN(C(=O)c1ccc(C)cc1)CCO2	.	7.6%[9.04 µM]	.	.	?	.
Cc1ccc(C(=O)CC(C(=O)O)P(=O)(c2ccccc2)c2ccccc2)cc1 (centres undefined)	19.2	10.4%	4.5	-2.0	-11.7%	.
CCOc1ccc(S(=O)(=O)NCCc2c(C)[nH]c3c(Cl)cccc23)cc1C	.	23.1µM*	-10.5	.	?	-0.3%
CN(C)c1ccc(/C=C/c2cc[n+](C)c3ccc4ccccc4c23)cc1	.	0.0891µM*	.	.	?	1.0%
O=C(Oc1ccccc1)N1CCC2(CCCN(c3ccccn3)C2)CC1	.	-1.3%	.	.	?	.
O=C(NCc1ccc(C(F)(F)F)cc1)c1ccc(-c2cccnc2)c2ccoc12	0.0	?	-8.3	-2.4	?	4.9%
CC1=Nc2cc(C(=O)NCCCN3CCOCC3)ccc2Sc2c(C)ccc(C)c21	-73.5*	?	-7.5	0.5	?	-1.7%
CC(C)Nc1nc(NC(C)C)nc(N(C#N)CCOc2ccc(Cl)cc2Cl)n1	-13.4	18.4µM*	-1.2	16.6	?	-2.3%
CC(c1ccccc1)C1C(C#N)=C(N)SC(N)=C1C#N (centres undefined)	9.3	-14.3%	-3.1	-21.6	-23.5%	3.4%
CC(C)(C)CC(=O)Nc1ccc(-c2cn3cccnc3n2)cc1	-14.3	?	-22.2	-23.5	-14.5%	0.0%
c1ccc(CCn2nnc3ccccc32)cc1	3.2	?	-7.3	0.8	?	-1.4%
C=CCOC(=O)C(C#N)c1nc2ccccc2nc1N1CCC(C(=O)OCC)CC1 (centres undefined)	-17.3	?	1.3	0.0	18.4µM*	0.1%
COc1cccc(N2CC(NC(=O)c3cc(Cl)ccc3OC)CC2=O)c1 (centres undefined)	.	?	2.9	.	16.4µM*	-6.5%
